Experimental findings from PubChem BioAssay are described below.

Experiment [1] in a line: yeast TOR pathway RPL19A-GFP modulators, primary screen, cell-based, S. cerevisiae, multiplex flow cytometry (AID 1862).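 Further: lower values mimic rapamycin by blocking the RPL19A rise seen in DMSO cells.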 The following applies: S. cerevisiae RPL19A-GFP strain, flow cytometry fluorescence, 3 h; at 10 µM; stronger effect = lower value. In general terms: Flow cytometry measures light scatter and fluorescence of single cells or particles in a stream.
A short description of experiment [2]: modulators of MEP2-GFP levels in yeast, primary screen, S. cerevisiae, multiplex flow cytometry (AID 1867;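 active means GFP response, as percent of the DMSO control, above the screen-wide mean plus 3 SD, about 139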;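 further: median GFP channel fluorescence of barcode-gated MEP2-GFP cells measured by flow cytometry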). The conditions noted are these: S. cerevisiae MEP2-GFP strain, 3 h, at 10 µM, stronger effect = higher value, 100% means same as DMSO wells.
A short description of experiment [3]: modulators of CIT2-GFP expression in yeast, primary screen, S. cerevisiae, GFP fusion, multiplex flow cytometry (AID 1870;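 active means percent response above a set limit, the screen-wide mean plus 3 SD, cut at about 130% in these data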;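 further: barcoded CIT2-GFP strain pooled with four other GFP strains with rapamycin as positive control; median GFP fluorescence per well over plate mean of DMSO wells so 100% = DMSO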). The following applies: 3 h, at 10 µM, stronger effect = higher value.
Experiment [4] can be described thus: modulators of LAP4-GFP expression in yeast, primary screen, S. cerevisiae, multiplex flow cytometry (AID 1873;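 active means GFP signal, as percent of the solvent control, above the screen mean plus 3 SD, about 149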). The following applies: 3 h, at 10 µM, stronger effect = higher value.
The nature of experiment [5]: modulators of AGP1-GFP expression in yeast TOR pathway, primary screen, cell-based, multiplex flow cytometry, S. cerevisiae (AID 1887;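 active means GFP signal above the screen-wide mean plus 3 SD, that is over about 124.5% of the solvent control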;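 further: AGP1-GFP fusion strain of S. cerevisiae within a five-strain barcoded multiplex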). The conditions noted are these: 3 h, at 10 µM, stronger effect = higher value.
Experiment [6] in a line: RPL19A-GFP modulators, yeast TOR pathway, confirmation, cell-based, S. cerevisiae, flow cytometry, cherry picks, mother/daughter gates (AID 2270;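 active means GFP response below 50% of the DMSO control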). The conditions noted are these: S. cerevisiae RPL19A-GFP strain, 3 h, at 10 µM, stronger effect = lower value, 100 = same GFP as DMSO wells.
A short description of experiment [7]: LAP4-GFP expression modulators in yeast, confirmation, cell-based, cherry picks, flow cytometry, mother/daughter gates (AID 2271;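 active means GFP response above 150% of the DMSO control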;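 further: ratio of sample to DMSO plate mean so 100% equals DMSO level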). The conditions noted are these: S. cerevisiae LAP4-GFP strain, 3 h, at 10 µM, stronger effect = higher value, 100 means same as DMSO control.
Experiment [8] can be described thus: modulators of MEP2-GFP levels in yeast, confirmation, S. cerevisiae, flow cytometry GFP, cherry picks (AID 2272;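 active means GFP response above 150% of the DMSO control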;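 further: ratio of well signal to plate DMSO mean so 100% equals DMSO level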). The following applies: S. cerevisiae MEP2-GFP strain, 3 h, at 10 µM, stronger effect = higher value.
Experiment [9] can be described thus: modulators of CIT2-GFP expression in yeast, confirmation, S. cerevisiae, GFP fusion, cherry picks, mother/daughter gates (AID 2274;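 active means GFP response above 150% of the DMSO level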). The conditions noted are these: S. cerevisiae CIT2-GFP strain, flow cytometry, 3 h, at 10 µM, stronger effect = higher value.
A short description of experiment [10]: inhibitors of CD8+ T cell-vesicle binding, pilot screen, LFA-1/ICAM-1 modulator project, MLPCN validation set, flow cytometry (AID 2523;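 active means response below a set limit, under 55% cells CD8-positive and vesicle-bound, and CD8 cells' 90th-percentile brightness under 279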;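 on vesicle binding response: mean PE anti-B7-1 fluorescence of CD8+ cells relative to row control; 100% = QL9-loaded vesicles with DMSO vehicle in the same plate row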). The conditions noted are these: 2C mouse CD8+ T cells, at 7 µM, stronger effect = lower value; double positive events: measured here: CD8+/vesicle+ event percentage.
Experiment [11] has as its target Regulator of G-protein signaling 16 (Homo sapiens) (UniProt O15492). The experiment in a line: modulators of RGS–Galpha-o binding, primary screen, biochemical, multiplexed beads, flow cytometry, RGS4/7/8/16/19 (AID 1504).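 Further: fluorescently labeled Galpha-o bound to GDP with aluminium fluoride binding biotinylated RGS beads.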 The conditions noted are these: multiplexed bead flow cytometry, measured here: RGS16 interaction, at 10 µM.
The target of experiment [12] is Regulator of G-protein signaling 19 (Homo sapiens) (UniProt P49795). The experiment is described as above. The following applies: multiplexed bead flow cytometry, measured here: RGS19 interaction, at 10 µM.
The target in experiment [13] is Regulator of G-protein signaling 7 (Homo sapiens) (UniProt P49802). Described as above. The following applies: multiplexed bead flow cytometry, measured here: RGS7 interaction, at 10 µM.
Experiment [14] addresses Regulator of G-protein signaling 8 (Homo sapiens) (UniProt P57771). The description is as above. The conditions noted are these: multiplexed bead flow cytometry, measured here: RGS8 interaction, at 10 µM.
Experiment [15] is described as follows: disruption of biotin probe capture by avidin, counter-screen for RGS protein interaction modulators, biochemical, flow cytometry, bead-based (AID 1783;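 active means inhibition above 50%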;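 further: median green fluorescence of gated singlet beads compared with DMSO control wells; 0% = DMSO wells and 100% = complete loss of bead fluorescence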). The conditions noted are these: streptavidin beads, fluorescein-biotin binding; at 10 µM, stronger effect = higher value. In general terms: Counterscreens check selectivity or assay interference.
In experiment [16] the target is Guanine nucleotide-binding protein G(o) subunit alpha (Homo sapiens) (UniProt P09471). The experiment in a line: RGS8-Galphao binding modulators, confirmation, biochemical, multiplexed bead flow cytometry, single concentration (AID 1836; in the data active means binding response below about 72% or above about 130%; inactive means in between;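 further: Galphao activated as GDP AlF4 complex before binding bead RGS8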). The conditions noted are these: bead-based flow cytometry RGS8-Galphao binding, fluorescence; at 10 µM; actives lie on both sides.

Experiment [17] has the same target. Nature of the experiment: RGS7-Galphao binding modulators, confirmation, biochemical, multiplexed bead flow cytometry, single concentration (AID 1837; in the data active means response below about 75% or above about 130%; inactive means in between;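 further: fluorescent Galphao activated with GDP and aluminum fluoride binding bead-coupled RGS7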). The following applies: bead-based flow cytometry RGS7-Galphao binding; at 10 µM; actives lie on both sides.
For experiment [18], the target named is Regulator of G-protein signaling 16 (Homo sapiens) + Guanine nucleotide-binding protein G(o) subunit alpha (Homo sapiens) (UniProt O15492+P09471). The experiment in a line: modulators of RGS16-Galphao protein binding, confirmation, biochemical, single concentration, multiplexed bead flow cytometry (AID 1838; in the data active means response below about 74% or above about 130%; inactive means in between;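 further: Galphao activated as the GDP aluminium fluoride complex binding bead-coupled RGS16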). The following applies: bead-based flow cytometry, at 10 µM, actives lie on both sides.

For experiment [19], the target named is Guanine nucleotide-binding protein G(o) subunit alpha (Homo sapiens) (UniProt P09471). Nature of the experiment: modulators of RGS4-Galphao protein binding, confirmation, biochemical, single concentration, multiplexed bead flow cytometry (AID 1840; in the data active means binding response below about 74% or above about 130%; inactive means in between). The conditions noted are these: at 10 µM, actives lie on both sides.
Experiment [20] addresses Guanine nucleotide-binding protein G(o) subunit alpha (Homo sapiens) + Regulator of G-protein signaling 19 (Homo sapiens) (UniProt P09471+P49795). The experiment in a line: regulators of RGS19-Galphao binding, confirmation, biochemical, single point, multiplexed bead flow cytometry (AID 1841; in the data active means response below about 50% or above about 160%; inactive means in between;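 further: 100% = no compound control and 0% = blank background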). The conditions noted are these: bead-based flow cytometry RGS19-Galphao binding; at 10 µM; actives lie on both sides.

Where [21] appears, read: measured here: daughter cell gate.
Where [22] appears, read: measured here: mother cell gate.
The mark [23] stands for this setting: measured here: daughter cell gate response.
[24] abbreviates: measured here: mother cell gate response.

The structures appear in SMILES notation. Results filed as inconclusive are left out. Some of the results follow. Active and inactive are the calls of the source. Unless noted, no stated cut-off is given here; in the data, active means percent of DMSO control GFP below about 86%; inactive means the rest, inconclusive results apart.

Guanine nucleotide-binding protein G(o) subunit alpha (Homo sapiens), sequence (P09471 whole entry, looked up): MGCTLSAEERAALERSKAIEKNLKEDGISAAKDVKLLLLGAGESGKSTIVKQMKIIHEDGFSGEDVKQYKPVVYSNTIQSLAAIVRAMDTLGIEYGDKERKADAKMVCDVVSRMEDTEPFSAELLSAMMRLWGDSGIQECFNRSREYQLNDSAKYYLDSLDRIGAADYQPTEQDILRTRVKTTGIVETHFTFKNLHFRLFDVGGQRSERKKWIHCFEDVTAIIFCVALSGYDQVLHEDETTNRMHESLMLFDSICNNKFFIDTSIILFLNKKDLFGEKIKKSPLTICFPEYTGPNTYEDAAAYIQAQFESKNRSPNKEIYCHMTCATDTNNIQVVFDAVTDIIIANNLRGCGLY
Regulator of G-protein signaling 16 (Homo sapiens) + Guanine nucleotide-binding protein G(o) subunit alpha (Homo sapiens), sequence (O15492 whole entry, looked up): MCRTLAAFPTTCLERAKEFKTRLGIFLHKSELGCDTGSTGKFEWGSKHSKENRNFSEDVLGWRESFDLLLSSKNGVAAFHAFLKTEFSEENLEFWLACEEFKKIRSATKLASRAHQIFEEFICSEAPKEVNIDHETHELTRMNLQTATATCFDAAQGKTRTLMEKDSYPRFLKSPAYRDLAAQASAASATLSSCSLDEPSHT
Regulator of G-protein signaling 16 (Homo sapiens) + Guanine nucleotide-binding protein G(o) subunit alpha (Homo sapiens), sequence (P09471 whole entry, looked up): as the sequence (P09471 whole entry, looked up) above
Guanine nucleotide-binding protein G(o) subunit alpha (Homo sapiens) + Regulator of G-protein signaling 19 (Homo sapiens), sequence (P09471 whole entry, looked up): as above
Guanine nucleotide-binding protein G(o) subunit alpha (Homo sapiens) + Regulator of G-protein signaling 19 (Homo sapiens), sequence (P49795 whole entry, looked up): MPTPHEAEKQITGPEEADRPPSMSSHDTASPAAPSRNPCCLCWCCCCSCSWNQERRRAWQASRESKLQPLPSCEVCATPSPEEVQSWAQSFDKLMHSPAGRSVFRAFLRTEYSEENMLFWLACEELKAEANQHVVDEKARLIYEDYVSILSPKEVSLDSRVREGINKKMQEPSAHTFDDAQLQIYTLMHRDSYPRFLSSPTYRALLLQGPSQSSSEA

As for `O=C(O)CCNC(=O)c1ccccc1`, the percent of DMSO control GFP in experiment [1] was 90% (inactive). For the same molecule, the GFP response vs DMSO in experiment [2] is 151% (active); in experiment [4] it was 82% (inactive); in experiment [6], 98.7% (inactive); in experiment [6] (setting [21]) it was 97.5%; in [6] (setting [22]), 98.1%; in [8], 102% (inactive). In [3], the percent response of DMSO control was 101% (inactive). Besides, the GFP response, % of DMSO is 91% (inactive) in experiment [5], 97.8% (inactive) in [9], 98.3% in experiment [9] (setting [21]) and 98% in [9] (setting [22]). Further, the GFP response relative to DMSO was 103% (inactive) in [7], 102% in experiment [7] (setting [23]) and 103% in experiment [7] (setting [24]). The molecule further gave a double positive events in experiment [10] of 65.7%. For the same molecule, the vesicle binding response in experiment [10] was 186% (inactive).
In the case of `O=C(NC1CCCCC1)N1CCc2[nH]c3ccccc3c2C1`, the percent of DMSO control GFP in experiment [1] is 89.3% (inactive). Also, the GFP response vs DMSO in experiment [2] was 147% (active); in [4] it was 83.6% (inactive); in [6], 98.8% (inactive); in [6] (setting [21]) it was 98.1%; in experiment [6] (setting [22]) it was 98.5%; in [8], 100% (inactive). For the same molecule, the percent response of DMSO control in experiment [3] is 119% (inactive). Also, the GFP response, % of DMSO in [5] is 93.1% (inactive); in experiment [9], 107% (inactive); in [9] (setting [21]), 105%; in experiment [9] (setting [22]), 107%. The GFP response relative to DMSO in experiment [7] is 97.9% (inactive); in [7] (setting [23]), 97.6%; in experiment [7] (setting [24]) it was 98.3%. The double positive events in experiment [10] came to 61.4%. For the same molecule, the vesicle binding response in experiment [10] is 212% (inactive).
With `CCOC(=O)C(Cc1cc(C(C)=O)ccc1OC(C)C)C(=O)OCC`, in experiment [1], the percent of DMSO control GFP is 93% (inactive). Besides, the GFP response vs DMSO in [2] is 142% (active); in experiment [4], 85.3% (inactive); in [6], 101% (inactive); in experiment [6] (setting [21]), 101%; in [6] (setting [22]) it was 102%; in experiment [8], 99.5% (inactive). For the same molecule, in [3], the percent response of DMSO control was 110% (inactive). Further, the GFP response, % of DMSO was 89.1% (inactive) in experiment [5], 96.4% (inactive) in experiment [9], 98.3% in experiment [9] (setting [21]) and 96.8% in [9] (setting [22]). In addition, the GFP response relative to DMSO in experiment [7] was 97.7% (inactive); in experiment [7] (setting [23]), 95%; in experiment [7] (setting [24]), 99.5%. Further, the double positive events in experiment [10] was 58.5%. Moreover, the vesicle binding response in [10] is 151% (inactive).
As for `CCCCCCCC(=O)OCC(=O)[C@@]1(O)CC[C@H]2[C@@H]3CCC4=CC(=O)CC[C@]4(C)[C@H]3[C@@H](O)C[C@@]21C`, the percent of DMSO control GFP in [1] is 102% (inactive). For the same molecule, the GFP response vs DMSO in experiment [2] was 107% (inactive); in experiment [4], 96.6% (inactive); in experiment [6], 96.5% (inactive); in experiment [6] (setting [21]), 95.9%; in experiment [6] (setting [22]), 96.9%; in experiment [8] it was 103% (inactive). In addition, the percent response of DMSO control in experiment [3] was 98.9% (inactive). The GFP response, % of DMSO was 98.3% (inactive) in [5], 93.1% (inactive) in experiment [9], 94% in experiment [9] (setting [21]) and 92.6% in experiment [9] (setting [22]). The GFP response relative to DMSO in experiment [7] was 94.1% (inactive); in experiment [7] (setting [23]), 92.9%; in experiment [7] (setting [24]), 96.4%. In experiment [10], the double positive events is 58.8%. The vesicle binding response in experiment [10] is 182% (inactive).
`COc1ccccc1NC(=O)CCCc1c[nH]c2ccccc12`: in experiment [11], the RGS16–Galpha-o binding response worked out at 109%. The molecule also yielded an RGS19–Galpha-o binding response in [12] of 78.4%. Also, the RGS7–Galpha-o binding response in experiment [13] worked out at 312%. This molecule registered an RGS8–Galpha-o binding response in [14] of 85%. Moreover, in experiment [15], the inhibition (as a rule, the relative decrease from the control value, in per cent) is 2.9% (inactive). Further, the binding response (% of control) is 95.7% (inactive) in experiment [16] and 92.5% (inactive) in experiment [19]. The figures for the response (percent of control binding) in [17] and in experiment [20] were 89.4% (inactive) and 92.9% (inactive), respectively. Further, the response (% of control binding) in experiment [18] is 97.2% (inactive).
